Source: PubChem (National Center for Advancing Translational Sciences (NCATS))
Marburg entry inh: qHTS for inhibitors of binding or entry into cells for Marburg Virus; Marburg virus pseudotyped entry inhibition, cell reporter; Potency, µM (top dose mostly 37.8 µM), inactives show at the highest dose activity change, negative = inhibition, hits mostly inhibitors; actives 1.8% (n = 300,000); calls by dose curve; tested in HEK293 cells; further: potency means the concentration at half of the fitted maximal effect; on the % scale 0 is the no-effect control and ±100 the full control effect
Lassa entry inh: qHTS for Inhibitors of binding or entry into cells for Lassa Virus | Lassa virus pseudotype entry inhibition, cell reporter | Potency, µM (doses to about 37.9 µM), inactives show at the top dose activity change, negative = inhibition, hits mostly inhibitors | actives 1.2% (n = 300,000) | AID 540256, 2011; calls by dose curve; tested in HEK293 cells; further: potency means the concentration at half of the fitted maximal effect; on the % scale 0 is the no-effect control and ±100 the full control effect; nearly all actives have a fitted effect of over 50% in size
AMA1 RON2 block: qHTS for Inhibitors of AMA1-RON; Towards Development of Antimalarial Drug Lead: Primary Screen | AlphaScreen AMA1-biotinylated RON2 peptide binding | Potency, µM (series often up to 58.2 µM), inactives show top-dose activity change, negative = inhibition, usual class: inhibitors | Plasmodium falciparum AMA1 (3D7) - RON2 peptide interaction | AID 720542, 2013 | actives 0.2% (n = 360,000); active means well fitted inhibition curve with a large enough effect; inconclusive means small, poorly fitted or top-dose-only effect; inactive means no such curve, though single readings can be large or run the other way;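 further: potency means the concentration at half of the fitted maximal effect; 0% = vehicle wells and -100% = peptide control; nearly all actives have a fitted effect of over 45% in size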
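AMA1 (3D7) with his tag at 25 nM final met compounds first, then biotinylated RON2 peptide at 25 nM; detection used donor plus acceptor beads, 10 µg/mL apiece, read by AlphaScreen after 30 min at room temperature.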
Shiga toxin inh: A qHTS for Small Molecule Inhibitors of Shiga Toxin | Vero cells, Shiga toxin protein synthesis inhibition reporter | inhibition, % at 38.7 µM | actives 9.2% (n = 290,000) | AID 2315, 2010; in the data active means inhibition mostly above about 28%, no sharp cut-off; inactive means mostly below about 43%; further: 0% is about no effect
Cycloheximide cs: Cycloheximide Counterscreen for Small Molecule Inhibitors of Shiga Toxin | cell reporter, cycloheximide protein synthesis inhibition counterscreen | max response, % | actives 12% (n = 300,000); in the data active means max response mostly above about 13%, no sharp cut-off; inactive means mostly below about 14%; further: read at 38.3 µM for the half of the compounds with a filed dose; 0% is about no effect
Active calls of the source: *; i = inactive; ? = inconclusive; · = no result shown; + = active, no number; [ ] = remark or other dose. This is one part of a sample in which hits are shown more often than they occur.

SMILES	Marburg entry inh	Lassa entry inh	AMA1 RON2 block	Shiga toxin inh	Cycloheximide cs
Cc1cc(O)cc(O)c1C(=O)Cc1cscn1	7.3%[46.1 µM]	-6.8%	6.6%	-19.3	16.2
CCCC[C@H]1CCCO[C@@](C(=O)NCCN2CCOCC2)(C(F)(F)F)C1	·	·	·	6.0	2.9
CC(=O)Oc1ccc(C(=O)Nc2ccc(S(=O)(=O)NCC3CCCO3)cc2)cc1 (centres undefined)	?	-4.5%[46.1 µM]	-0.2%	-5.8	-1.9
CCC(=O)c1ccc(OCC(=O)OCC(=O)c2cc(C)n(CC3CCCO3)c2C)cc1 (centres undefined)	5.8%	-1.0%	-10.0%	·	·
O=C(Nc1nc2c(s1)CCc1ccccc1-2)c1ccco1	?	17.5%	-6.7%	81.2*	49.9*
Cn1c(SCn2nnc3ccccc3c2=O)nc2ccccc2c1=O	·	·	·	-2.0	0.5
CSc1ncccc1C(=O)OCC(=O)c1ccccc1Br	6.0%[46.1 µM]	16.4%	2.3%	4.5	10.8
Oc1ccc(/C(Cc2ccc3ccccc3n2)=N\Nc2ccccc2)c(O)c1	?	?	-1.2%	69.2*	34.5*
COc1ccc(C(F)(F)F)cc1N/C=C\c1nnnn1-c1ccccc1	-3.9%	4.1%	4.3%	-2.3	-0.9
CCN(CC)CCC[C@H](C)N=C(c1ccccc1)c1c(O)n(C)c(=O)n(C)c1=O	-2.5%	·	·	·	·
CCN1C(=O)/C(=C\c2nc3ccccc3c(=O)n2-c2ccccc2)c2ccccc21	?	?	-0.1%	-10.9	-3.1
CCc1ccccc1NC(=O)c1sc2nc3n(c(=O)c2c1C)CCC3	·	-9.2%[46.1 µM]	·	·	·
COc1ccc(NC2=CC(=O)CC(c3ccccc3)C2)c(OC)c1 (centres undefined)	?	?	-11.4%	28.0	37.1*
Cc1ccc(C(c2sc3ncnn3c2O)N2CCCCC2)cc1 (centres undefined)	·	·	9.7%	37.3*	10.1*
O=C(COc1ccccc1Cl)NCc1ccccc1	-19.1%	-14.4%	-6.1%	54.0*	31.1*
COc1cccc(Cn2ccn(-c3ccc(F)cc3)c(=O)c2=O)c1	·	9.2%[46.1 µM]	·	·	·
O=C(NN=Cc1ccc(N(CCCl)CCCl)cc1)C(=O)c1c[nH]c2ccccc12	4.47µM*	6.31µM*	67.3%	·	·
N/C(Cc1ccc([N+](=O)[O-])cc1)=N\OC(=O)c1ccco1	?	?	-0.8%	35.3*	34.7*
CCN(CC)c1ccc(/C=C(\C#N)c2ccccn2)cc1	?	5.8µM*	-5.4%	26.2	35.5*
c1ccc(-c2csc(-c3ccncc3)n2)cc1	-20.3%[46.1 µM]	26.1%	2.4%	55.0*	30.7*
CCOC(=O)c1ccc(Nc2ccc([N+](=O)[O-])cn2)cc1	?	9.1%	4.4%	+	30.7*
CCCCCCSc1nsc(NC(C)=O)n1	6.1%	17.1%	-3.3%	58.7*	30.1*
CC(=O)c1ccc(NS(=O)(=O)c2cc(-c3cc(C)no3)ccc2C)cc1	·	3.4%[46.1 µM]	·	·	·
O=C(NC(=S)Nc1ccc2c(c1)OCO2)c1ccc(Cl)cc1	-2.5%	?	23.4%	107.9*	76.4*
NC(=O)c1ccc(NC(=O)CNCc2ccccc2Cl)cc1	8.4%[46.1 µM]	·	-1.8%	49.2*	13.5*
SMILES	Marburg entry inh	Lassa entry inh	AMA1 RON2 block	Shiga toxin inh	Cycloheximide cs
O=C(O)/C=C/c1cn(-c2ccccc2)nc1-c1cc2ccccc2oc1=O	·	·	1.6%	41.5*	22.3*
Cc1nn(Cc2c(F)c(F)c(F)c(F)c2F)c(C)c1NC(=O)c1ccc(COc2ccc(F)cc2)o1	3.66µM*	-21.9%	-12.3%	-14.2	-0.8
Nc1sc(-c2ccccc2)cc1C(=O)O	0.0%	·	·	55.2*	28.5*
Oc1ccc(-c2csc(-c3ccccc3)n2)cc1O	-19.2%	-36.9%	70.5%	71.3*	32.7*
CC(C)NS(=O)(=O)c1ccc(OCC(=O)NCc2ccccc2)cc1	-20.1%	10.9%	8.3%	-1.7	10.9
COc1cc(OC)c(NC(=O)Cn2c(=O)c(C(F)(F)F)nc3ccccc32)cc1Cl	·	-9.9%[46.1 µM]	·	·	·
Nc1ccccc1NC1=CC(=O)CC(c2ccco2)C1 (centres undefined)	-2.4%	3.1%	44.8%	72.0*	46.7*
Cc1ccccc1NC(=O)/C(C#N)=C\c1ccsc1	?	7.1%	6.1%[2.32 µM]	55.5	27.6*
Cc1ccc(C(C(=O)NC2CCCC2)N(Cc2cccs2)C(=O)c2csnn2)o1 (centres undefined)	9.7%	-8.0%	-4.8%	·	·
O=C(O)c1ccc(N/N=C/c2ccnc3ccccc23)cc1	·	·	-0.5%	90.7*	40.9*
COc1ccccc1/C=C/C=N/NC(=O)Cc1cccs1	?	0.116µM*	54.4%	72.5*	41.8*
COc1ccc(Cl)cc1NC(=O)CN(C)C(=O)c1cc2c(s1)CCCC2	?	0.4%	-13.1%	·	·
Cc1ccc(OCc2nnc(SCc3cc(=O)[nH]c4ccccc34)o2)cc1	-7.5%	-18.8%	0.3%	-22.2	-6.3
Cc1cc(C)c(C#N)c(SCC(=O)c2cccs2)n1	14.3%	3.1%	11.0%	61.3*	19.4*
COc1ccc(C(=O)COC(=O)c2nn(C)cc2Cl)cc1	?	?	0.0%	69.3*	14.8*
CN(C)/C=C/C(=O)c1cnc(-c2cccc(Cl)c2)s1	·	·	-23.0%	66.9*	24.6*
COc1cc(/C=N/NC(=O)c2cccnc2)ccc1OCC(=O)Nc1ccc(C)cc1	-0.4%[46.1 µM]	13.9%[46.1 µM]	27.5%	21.0	21.1*
Cc1cccc(OCc2cc(-c3ccccc3)no2)c1C	·	·	98.5%	85.7*	47.8*
COC(=O)[C@]1(CC=Cc2ccccc2)C=C[C@@H](C)[C@H](c2ccccc2Br)N1C(=O)C(F)(F)F	12.9%[14.2 µM]	·	·	·	·
Cn1c(=NC(=O)C2CCCCC2)sc2cc([N+](=O)[O-])ccc21	?	?	-4.1%	98.9*	42.0*
COc1ccc(N2CCN(c3cc(C(=O)Nc4cc(OC)c(OC)c(OC)c4)ncn3)CC2)cc1OC	·	·	0.4%	·	·
Fc1ccccc1NC(=S)N/N=C/c1ccccc1Br	2.2%	-3.6%	51.8%	70.2	22.2*
O=C(NC1CCCCC1)N(c1ccccc1)c1nnc(-c2cccc([N+](=O)[O-])c2)s1	·	·	-8.4%	·	·
COc1ccccc1CN1CC(C(=O)N(C)Cc2ccc(C)o2)CCC1=O (centres undefined)	·	·	-11.0%	97.5	21.7*
Nc1n[nH]c(N)c1N=Nc1ccc(Cl)cc1	?	13.2%	34.4%	19.5	47.4*
CS(=O)(=O)NCCNc1ncc(C(F)(F)F)cc1Cl	-8.2%[46.1 µM]	0.0%	-9.2%	14.3	8.2
O=C(CNC(=O)c1ccccc1Br)N/N=C/c1ccco1	?	-0.5%	-2.6%	-5.3	-1.9
CC/C(=N\NC(=O)c1c(C)nc2ccccn12)c1ccccc1	-4.2%[46.1 µM]	4.1%	37.7%	-5.3	1.0
CCOC(=O)c1c(C)[nH]c(C(=O)COC(=O)C2CC2)c1C	10.5%[46.1 µM]	-28.6%	2.7%	·	·
